For 35 compounds, composite z-score results are on record in PubChem BioAssay.

Structures are written as SMILES.

Chain of Concanavalin-A (Canavalia ensiformis) (P02866 whole entry, looked up): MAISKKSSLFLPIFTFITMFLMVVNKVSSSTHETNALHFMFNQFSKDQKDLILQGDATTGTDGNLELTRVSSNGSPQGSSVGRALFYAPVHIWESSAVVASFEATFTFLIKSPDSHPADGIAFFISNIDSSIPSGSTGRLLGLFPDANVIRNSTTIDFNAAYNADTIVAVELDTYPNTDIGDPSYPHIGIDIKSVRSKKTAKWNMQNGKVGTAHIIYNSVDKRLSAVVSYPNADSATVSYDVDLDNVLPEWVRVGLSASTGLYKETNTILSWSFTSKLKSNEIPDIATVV

One assay has as its target Concanavalin-A (Canavalia ensiformis) (UniProt P02866). Kind of assay: compounds binding concanavalin A lectin – biochemical, small-molecule microarray, Alexa647 label, 635 nm, artefact control for SMM control protein annotation, primary screen (AID 1127).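 Further: z combines 667 nm emission intensity with signal-to-noise across three replicate slides.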 Particulars: ConA-A647 binding fluorescence, higher = more signal.
The compound `Cc1cc(C)cc(N2C(=O)CSC2c2cccc([N+](=O)[O-])c2)c1` (stereo not drawn) displayed a composite z-score of 1.19.

`COCCOC(=O)N1C(=O)[C@@]2(c3cc(C#CC4(O)CCCCCC4)ccc31)[C@H](c1ccc(O)cc1)N1[C@H](c3ccccc3)[C@H](c3ccccc3)OC(=O)[C@H]1[C@@H]2C(=O)NC[C@H](O)c1ccccc1` came in with a composite z-score of 1.02.

As for `COC(=O)c1cn(C[C@@H](Cc2ccccc2)NC(=O)N[C@H](CO)CCc2oc(C(C)=O)c(C(=O)OC)c2C(=O)OC)nn1`, the composite z-score stood at 0.299.

On to `COC(=O)[C@@]1(Cc2ccccc2)[C@H]2c3cc(C(=O)N(C)C)n(Cc4c(CO)[nH]cc(C)c4=O)c3C[C@H]2CN1C(=O)c1ccccc1`, for which the composite z-score came to 0.295.

With `CC(=O)NCCCC[C@@H]1NC(=O)[C@@H]2C[C@H](C(=O)NCCCC[N+](C)(C)C)[C@H](c3ccc(O)cc3)N2C1=O`, the composite z-score amounted to 1.16.

`COc1ccc([Si](C)(C)[C@@H]2[C@@H](CC(=O)N3Cc4ccccc4C[C@H]3CO)O[C@]3(C(=O)N(C)c4ccccc43)[C@H]2C)cc1` came in with a composite z-score of 1.17.

Turning to `COCCOC(=O)N1C(=O)[C@@]2(c3cc(C#CC4=CCCCC4)ccc31)[C@H](C(N)=O)[C@H]1C(=O)O[C@H](c3ccccc3)[C@H](c3ccccc3)N1[C@@H]2c1ccccc1OCCO`, the composite z-score came out at 1.11.

In the case of `COC(=O)[C@@]1(Cc2ccc(OC)cc2)[C@@H]2C(=CC(=O)[C@H]2CC(=O)C(=O)N(C)C)CN1C(=O)c1ccccc1`, the composite z-score was determined as 1.11.

System in the next assay: not listed separately
Kind of assay: compounds binding Alexa647 anti-His antibody – biochemical, small-molecule microarray, 635 nm fluorescence, artefact control for SMM control protein annotation, primary screen (AID 1128).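 Further: score merges feature fluorescence with signal-to-noise for each printed compound spot.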 Particulars: higher = more signal.
The compound `CC[C@H]1C2=C3C(CC[C@H]4C(OCc5ccc(F)cc5C(F)(F)F)OC[C@](C)([C@@H]34)N(C(=O)OC(C)(C)C)C2)C(COC)C1COC` (stereo partly drawn) registered a composite z-score of -0.0372.

The compound `CC(C)N1C(=O)C[C@@](C(=O)NCCCN(C)C)(c2ccc([N+](=O)[O-])cc2)[C@H]1c1ccc(CO)cc1` displayed a composite z-score of -0.616.

`NC(=O)NCC#Cc1ccc2c(c1)[C@]1(C(=O)N2)[C@H](C(=O)NC[C@H](O)c2ccccc2)[C@H]2C(=O)O[C@H](c3ccccc3)[C@H](c3ccccc3)N2[C@@H]1c1ccc(OCCO)cc1` yielded a composite z-score of -0.0888.

On to `Cc1ccccc1C(O)C1C=CC2C(=O)N(C)C(=O)C2N1N(c1ccccc1)c1ccccc1` (stereo not drawn), for which the composite z-score amounted to 1.13.

`C=CCC(OC(C)=O)[C@@H]1[C@@H](N(Cc2cc3ccccc3o2)C(=O)c2ccc(C)cc2)c2cc(OCCCO)ccc2N1C(=O)Cc1ccc(OC)cc1` (stereo partly drawn) had a composite z-score of 0.0464.

In turn, `COC(=O)C1=CC(CCCO)=CC(C2CC2)N(C)C=C1C(=O)OC` (stereo not drawn) gave a composite z-score of -0.153.

`COc1cc2c(cc1OC)CN(C(=O)[C@@H]1[C@H]3C(=O)O[C@H](c4ccccc4)[C@H](c4ccccc4)N3[C@H](c3ccc(OCCO)cc3)[C@@]13C(=O)Nc1ccc(C#CC4(O)CCCCCC4)cc13)CC2`: the composite z-score amounted to 0.367.

In turn, `COc1cc(OC)c(C(O)C2C=CC3C(=O)N(c4ccccc4)C(=O)C3N2Nc2ccccc2)cc1Br` (stereo not drawn) came in with a composite z-score of 1.95.

Turning to `COc1ccc([Si](C)(C)[C@@H]2[C@@H](CC(=O)N(CCO)Cc3ccccc3)O[C@]3(C(=O)N(Cc4cccc(N5C(=O)c6cccc7cccc5c67)c4)c4ccccc43)[C@H]2C)cc1`, the composite z-score amounted to 0.63.

Take `COC(=O)c1c2oc(c1C(=O)OC)C(=O)N(C)Cc1cn(nn1)C[C@H](Cc1ccccc1)NC(=O)N[C@H](CO)CC2`: the composite z-score was -0.0688.

`O=C(CS)NCCCCCCNC(=O)[C@H]1C[C@H]2C(=O)N[C@@H](Cc3ccccc3)C(=O)N2[C@H]1c1ccc(O)cc1` showed a composite z-score of 1.29.

`O=C1C2C=CC(C(O)c3ccccc3)N(Nc3ccccc3F)C2C(=O)N1c1ccccc1` (stereo not drawn) showed a composite z-score of 0.513.

For the compound `CC(C)(C)N1CC=CC23O[C@@H]4C=CCOC(=O)[C@@H]4[C@H]2C(=O)N(CCCCCCO)[C@@H]3C1=O` (stereo partly drawn), the composite z-score stood at 0.184.

`CCCCO[C@H]1C[C@H]2C(I)=C[C@@H]1C(=O)[C@]21CO1`: the composite z-score came to 1.74.

As for `C=CCOC(=O)[C@H]1[C@@H]2C(=O)O[C@@H](c3ccccc3)[C@@H](c3ccccc3)N2[C@@H](c2ccc(OCCOC(=O)[C@@H]3C[C@@H]4C(=O)N5CCC[C@H]5C(=O)N4[C@@H]3c3ccc(O)cc3)cc2)[C@]12C(=O)Nc1ccc(I)cc12`, the composite z-score turned out to be 0.796.

Compound `C=CCOC(=O)[C@H]1[C@@H]2C(=O)O[C@@H](c3ccccc3)[C@@H](c3ccccc3)N2[C@@H](c2ccc(OCCOC(=O)[C@H]3C[C@H]4C(=O)N[C@@H](CCCCNC(C)=O)C(=O)N4[C@H]3c3ccc(O)cc3)cc2)[C@]12C(=O)Nc1ccccc12` had a composite z-score of 2.7.

`CCOc1cc(C(O)C2C=CC3C(=O)N(C)C(=O)C3N2Nc2ccccc2)ccc1O` (stereo not drawn) returned a composite z-score of 1.08.

For `C#CCN([C@@H](Cc1ccc(O)cc1)C(=O)OC)[C@@H](/C=C/C1CC1)[C@H](O)Cc1ccccc1`, the composite z-score was 0.241.

Turning to `O=c1n(-c2ccccc2)c(=O)n2n1CC(COc1ccccc1)=C([C@H](O)CCc1ccccc1)[C@@H]2CO`, the composite z-score was 0.308.

On to `CC(=O)NCCCC[C@@H]1NC(=O)[C@H]2C[C@@H](C(=O)NCCCC[N+](C)(C)C)[C@@H](c3cccc(OCCO)c3)N2C1=O`, for which the composite z-score amounted to 1.57.

`CN1C(=O)C2C=CC(C(O)c3ccccn3)N(N(c3ccccc3)c3ccccc3)C2C1=O` (stereo not drawn) displayed a composite z-score of 0.375.

As for `C[N+](C)(C)CCCCCCNC(=O)[C@H]1C[C@H]2C(=O)NCC(=O)N2[C@H]1c1ccc(O)cc1`, the composite z-score is 2.46.

Regarding `CCCC[C@@H]1C[C@H]1[C@@H](NC(=O)c1cccs1)c1ccc(C(F)(F)F)cc1`, the composite z-score is 0.904.

`COc1ccc(CCN2C(=O)[C@@]3(Cc4ccccc42)c2ccccc2C(=O)N(Cc2ccccc2OC)[C@H]3c2ccc(CO)cc2)cc1` gave a composite z-score of -0.983.

For the compound `C[C@@H]1NC(=O)[C@@]23C(=O)N[C@@H](Cc4ccccc4)C2[C@H](C)[C@@]2(C)O[C@H]2C3/C=C/C/C=C\CNC(=O)[C@@H]2CCCN2C1=O` (stereo partly drawn), the composite z-score was 0.104.

Take `C=C(/C(=C/C[C@H](OC(C)=O)c1cccc(OCCO)c1)c1cnc2ccccc2c1)C(C)C`: the composite z-score was -0.373.

For the compound `[N-]=[N+]=NCc1ccccc1[C@H]1OC(c2ccc(OCCCO)cc2)=N[C@@]1(CCS(=O)(=O)c1ccccc1)C(=O)NCC(O)CO` (stereo partly drawn), the composite z-score was 2.5.

For `Cc1cc(C)cc(N2C(=O)CSC2c2cccc([N+](=O)[O-])c2)c1` (stereo not drawn), the composite z-score is 2.27.

On to `COCCOC(=O)N1C(=O)[C@@]2(c3cc(C#CC4(O)CCCCCC4)ccc31)[C@H](c1ccc(O)cc1)N1[C@H](c3ccccc3)[C@H](c3ccccc3)OC(=O)[C@H]1[C@@H]2C(=O)NC[C@H](O)c1ccccc1`, for which the composite z-score amounted to 0.496.

Consider `COC(=O)c1cn(C[C@@H](Cc2ccccc2)NC(=O)N[C@H](CO)CCc2oc(C(C)=O)c(C(=O)OC)c2C(=O)OC)nn1`, for which the composite z-score was 1.42.

`COC(=O)[C@@]1(Cc2ccccc2)[C@H]2c3cc(C(=O)N(C)C)n(Cc4c(CO)[nH]cc(C)c4=O)c3C[C@H]2CN1C(=O)c1ccccc1`: the composite z-score worked out at 0.886.

As to `CC(=O)NCCCC[C@@H]1NC(=O)[C@@H]2C[C@H](C(=O)NCCCC[N+](C)(C)C)[C@H](c3ccc(O)cc3)N2C1=O`, the composite z-score came out at 3.1.

With `COc1ccc([Si](C)(C)[C@@H]2[C@@H](CC(=O)N3Cc4ccccc4C[C@H]3CO)O[C@]3(C(=O)N(C)c4ccccc43)[C@H]2C)cc1`, the composite z-score turned out to be 1.94.

In the case of `COCCOC(=O)N1C(=O)[C@@]2(c3cc(C#CC4=CCCCC4)ccc31)[C@H](C(N)=O)[C@H]1C(=O)O[C@H](c3ccccc3)[C@H](c3ccccc3)N1[C@@H]2c1ccccc1OCCO`, the composite z-score came out at 1.34.

With `COC(=O)[C@@]1(Cc2ccc(OC)cc2)[C@@H]2C(=CC(=O)[C@H]2CC(=O)C(=O)N(C)C)CN1C(=O)c1ccccc1`, the composite z-score came to 0.318.
